Several values for one entry are separate records, joined by “and”; a condition that tells them apart may be missing. Identical values can stand only once. Hit rate of the full screen: of about 360,000 compounds, about 2,900 (0.81%) were called active.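 The calls were made as follows: active = inhibition above the mean inhibition across every tested compound plus 3 SD (cut at about 22% in these data); inactive = the rest.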 For the sample, actives were picked, then their nearest neighbours and some compounds at random. More than one record can exist for a structure, and the calls need not agree.
molecular target: Perilipin-5 (Homo sapiens) + 1-acylglycerol-3-phosphate O-acyltransferase ABHD5 (Homo sapiens) (UniProt Q00G26+Q8WTS1); assay: ABHD5-PLIN5 interaction inhibitors, primary screen, cell lysate, split luciferase complementation, luminescence (AID 602281);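 also: 0% = DMSO only wells and the 100% control is not disclosed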; settings: Split G. princeps luciferase complementation, 4 h, at 4 µM, stronger effect = higher value
Sequence (Q00G26 whole entry, looked up): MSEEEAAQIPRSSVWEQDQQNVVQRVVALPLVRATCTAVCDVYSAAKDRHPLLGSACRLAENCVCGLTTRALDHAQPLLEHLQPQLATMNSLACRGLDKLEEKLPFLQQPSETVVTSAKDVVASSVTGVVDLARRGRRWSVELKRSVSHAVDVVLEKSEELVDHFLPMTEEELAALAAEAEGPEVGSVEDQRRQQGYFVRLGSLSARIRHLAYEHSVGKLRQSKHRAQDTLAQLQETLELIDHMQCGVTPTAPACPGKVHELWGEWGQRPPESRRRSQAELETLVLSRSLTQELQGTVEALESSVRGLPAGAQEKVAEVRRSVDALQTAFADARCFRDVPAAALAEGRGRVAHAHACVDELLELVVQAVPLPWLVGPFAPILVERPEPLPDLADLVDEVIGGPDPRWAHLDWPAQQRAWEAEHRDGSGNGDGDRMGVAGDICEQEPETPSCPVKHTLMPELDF
Sequence (Q8WTS1 whole entry, looked up): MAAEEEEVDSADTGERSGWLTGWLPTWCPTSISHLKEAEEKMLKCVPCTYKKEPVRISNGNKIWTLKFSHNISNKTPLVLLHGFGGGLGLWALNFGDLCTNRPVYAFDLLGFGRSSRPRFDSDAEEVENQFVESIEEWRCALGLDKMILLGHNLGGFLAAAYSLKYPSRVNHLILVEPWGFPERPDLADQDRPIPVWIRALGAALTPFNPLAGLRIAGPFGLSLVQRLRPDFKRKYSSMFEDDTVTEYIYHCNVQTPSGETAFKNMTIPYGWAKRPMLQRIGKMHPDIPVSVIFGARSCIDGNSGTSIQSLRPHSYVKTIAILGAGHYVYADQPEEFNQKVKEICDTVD

inhibition, 16.9% (inactive) and 27.5% (active):
c1ccc(CCC2=NCCn3cccc32)cc1

inhibition, inactive:
CCC(C(=O)Nc1c(C)cccc1C)n1c(-c2cc(C)cs2)nc2ccccc21 (configuration not stated) -1.93%
CN(CC1CCCN(CCc2cccc(C(F)(F)F)c2)C1)C(=O)c1ccc2nc[nH]c2c1 (configuration not stated) -0.06%
COc1cc(CNCCN(C)C)ccc1OCc1c(F)cccc1Cl 11.6%
COC(C[C@@H]1O[C@@H]1C(=O)[C@H](C)OCc1ccccc1)OC -0.78%
COc1ccc(OC)c(/C(C)=N\NC(=O)c2cc3cc(Cl)ccc3n2C)c1 5.51%
Cc1ccc(-c2c(N)nc3ncccn23)cc1 -3.59%
CCN1CCN(C(=O)C2CCCN(S(=O)(=O)c3ccc(OC)c(OC)c3)C2)CC1 (configuration not stated) 7.45%
O=C(CCC(=O)OCC(F)(F)C(F)F)NCc1ccccc1 -6.31%
CC(C)CNC(=S)NNC(=O)c1nn(C)cc1Cl -4.74%
Fc1ccc(CNCc2ccc(Br)cc2)cc1 3.28%
O=S(=O)(/C=C/c1ccccc1)N1CCNCC1 -10.8%
CC(C)c1ccccc1OCC(O)CN(CC(O)COc1cccc2ccccc12)C(C)C (configuration not stated) 8.09%
O=C(NCc1cccc(Cl)c1)C1=CC=CN2CCS(=O)(=O)N=C12 -4.23%
NS(=O)(=O)c1ccc(NC(=O)COC(=O)C2(c3ccc(F)cc3)CCCC2)cc1 -6.25%
COc1ccc(C(C(=O)NCc2ccccc2)N(Cc2cccs2)C(=O)c2cnccn2)cc1 (configuration not stated) -0.58%
Fc1cccc(Cc2c(-c3ccc(Cl)cc3)nc3ccc(Cl)cn23)c1 11.5%
COC(=O)CCCC1=CC2=C(c3ccccc3)C(=O)C(C)(OC(=O)C3CCCC3)C(=O)C2=CN1c1ccc(OC)cc1 (configuration not stated) 3.52%
CCN(CC)S(=O)(=O)c1cccc(-c2n[nH]c(=S)n2/N=C/c2ccc(C(=O)OC)cc2)c1 -11.2%
CCCCCCCCCCCCCCCC(=O)OC/C=C(C)/C=C/C=C(C)/C=C/C1=C(C)CCCC1(C)C -4.62%
CSc1sc(C(=O)NC(=O)NCc2cccnc2)c(C)c1-c1ccon1 6.42%
CCN(C(=O)CSc1nc(N)cc(=O)[nH]1)C1CCS(=O)(=O)C1 (configuration not stated) -2.61%
NC(=S)Nc1c(Cl)cccc1Cl -3.54%
CC1(C(=O)NS(=O)(=O)c2ccccc2)CCN1C(=O)C/C=C/c1ccccc1 (configuration not stated) 11%
COc1ccc(CN2C(=O)C(CC(=O)NCCN3CCOCC3)CC(C(=O)N(C(C)C)C(C)C)=C2C)cc1 (configuration not stated) -11%
O=C(Cc1ccccc1)N1CCN(S(=O)(=O)c2ccc([N+](=O)[O-])cc2)CC1 1.18%
COc1ccc(/C(O)=C2/C(=O)C(=O)N(c3nc(C)c(C)s3)C2c2ccco2)cc1 (configuration not stated) 6.99%
CC(=O)Nc1ccc(NC(=O)c2ccc3c(c2)C(=O)N(c2ccccc2C)C3=O)cc1 6.37%
O=C(C(Cc1ccccc1)n1cccc1)N1CCN(C2CCCCC2)CC1 (configuration not stated) 5.03%
CCOC(=O)CSc1nc(C)c(Oc2ccc(Cl)cc2Cl)c(=O)[nH]1 -1.81%
c1ccc(CC2CCN(c3nc4ccccc4n4cnnc34)CC2)cc1 -9.78%
O=S(=O)(c1ccc2ccccc2c1)N1CCN(S(=O)(=O)N2CCOCC2)CC1 -1.34%
O=C(NCC(=O)N(Cc1cccs1)C(C(=O)NC1CCCCC1)c1ccco1)c1cccs1 (configuration not stated) -12.1%
Cc1cccc(NC(=O)c2ccc(OCC(=O)NCc3ccccc3)cc2)c1C -5.25%
Cc1ccc(/C=C/C(=O)OCC(=O)NCc2ccc(Cl)cc2)o1 5.48%
Cc1cc2nc(-c3ccc(Cl)cc3)c(Cc3cccc(F)c3)n2c(C)c1Br -5.68%
CSc1nc(-c2ccccc2)nc(C(Cl)Cl)n1 -6.27%
COc1ccc(C(=O)COC(=O)CN2C(=O)C3CC=CCC3C2=O)c(OC)c1 (configuration not stated) -4.32%
CN(C)C(=O)c1ccc(NC(=O)c2ccccc2-c2ccccc2)cc1 2.67%
O=C(/C=C/c1ccc(OCc2c(F)cccc2Cl)cc1)N1CCOCC1 -6.95%
CCOC(=O)[C@]12CCCC=C1N(Cc1ccc3c(c1)OCO3)C(=O)[C@H](CC(=O)N1CCN(C(=O)c3ccco3)CC1)C2 5.36%
O=C(CSC1=NS(=O)(=O)c2cc(F)ccc2N1)Nc1ccccc1F -1.35%
COc1ccc(C(=O)C(OP(=O)(OC)OC)c2ccccc2OC)cc1 (configuration not stated) 0.08%
CC(Sc1nncs1)C(=O)NCc1ccc2c(c1)OCO2 (configuration not stated) -10.2%
O=C(Nc1nnc(Cc2ccc(Cl)cc2)s1)c1cccnc1 10%
Cc1cc(NC(=O)COC(=O)COc2ccc(Cl)cc2C)c([N+](=O)[O-])cc1C 4.5%
CN(Cc1ccccc1)S(=O)(=O)c1nnc(NC(=O)c2ccccc2F)s1 -11.4%
CCCCN(CC)CCCNC(=O)c1ccc(CSc2nc3ccncc3[nH]2)cc1 -1.26%
CCOCN(C(=O)Cn1c(C(C)O)nc2ccccc21)c1c(C)cccc1CC (configuration not stated) -2.38%

inhibition, active:
O=C(/C=C/Sc1ncn[nH]1)c1ccc(Cl)cc1 57.9%
O=C1/C(=C\c2ccc([N+](=O)[O-])cc2)CS(=O)(=O)C/C1=C/c1ccc([N+](=O)[O-])cc1 76.2%
Cc1cccc(CS(=O)(=O)c2ncc(Cl)c(C(=O)Nc3ccc(F)cc3)n2)c1 53.6%
CC1(OC(=O)C2CCCC2)C(=O)C=C2C=C(c3ccc(C#N)cc3)OC=C2C1=O (configuration not stated) 22.6%
C#CCOCCOCCOCCNc1nc(N2CCN(C(=O)CCCCCCCCCCNC(=O)Cn3cc(CCCCCN)nn3)CC2)nc(N2CCN(C(=O)CCCCCCCCCCNC(=O)[C@H](CO)n3cc(CCCSC)nn3)CC2)n1 44%
O=C(/C=C/c1ccc(Cl)cc1Cl)c1cccnc1 74.7%
CCn1c(SC)nc(O)c(C(c2ccc(OC)c(O)c2)c2c(O)nc(SC)n(CC)c2=O)c1=O 30.9%
O=C(c1cccnc1)N(c1cc2sc(=O)oc2c2ccccc12)S(=O)(=O)c1ccccc1 55.9%
O=C(Cn1nc(CNc2ccc(Cl)cc2)[n+]2c1CCCCC2)c1ccc(Cl)cc1 28.2%
N#Cc1ccc(C(C(=O)NCc2ccccc2)n2c(=O)c(-c3ccco3)nc3ccccc32)cc1 (configuration not stated) 76.5%
COc1ccc(-c2cc(C(F)(F)F)nc(S(C)(=O)=O)n2)cc1OC 26.6%
CC(C)(C)C1C/C(=C/c2ccco2)C(=O)/C(=C/c2ccco2)C1 (configuration not stated) 52.8%
Cc1ccn(C(CC(=O)c2ccc(Br)cc2)C(=O)O)n1 (configuration not stated) 33.3%
